Growth data for eight compounds are collected here from PubChem BioAssay (NCI).

Test in all cases: NCI-60 one-dose screen, 48 h (100 = growth as untreated, 0 = no growth, -100 = all killed)
Conditions in all cases: 10 µM unless noted

Assay [1] concerns DU-145 prostate.
The test system of assay [2] is K-562 leukemia.
In assay [3] the test system is MALME-3M melanoma.
Assay [4] deals with MDA-MB-231 breast.
The subject of assay [5] is RXF 393 renal.
The subject of assay [6] is SF-268 CNS.
Assay [7] concerns SF-295 CNS.
Assay [8] deals with SF-539 CNS.
Assay [9] deals with UACC-257 melanoma.
The test system of assay [10] is M14 melanoma.
In assay [11] the test system is HCT-15 colon.
The subject of assay [12] is SNB-19 CNS.
In assay [13] the test system is U251 CNS.
Assay [14] deals with PC-3 prostate.
The subject of assay [15] is SK-MEL-5 melanoma.
In assay [16] the test system is UACC-62 melanoma.
The test system of assay [17] is LOX IMVI melanoma.
Assay [18] deals with SK-MEL-28 melanoma.
For assay [19], the system named is SNB-75 CNS.
In assay [20] the test system is HT29 colon.

Compounds without any hit were thinned out: in the full panel of roughly 83,000, 20% have a hit.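 Compound tested at a single concentration for 48 hours in 96-well plates; a percent growth value below 10 was scored as active.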 A number with no mark means an inactive call. Active and inactive are the calls of the source.

For `O=C1/C(=C\c2cccn2Cc2ccc(F)cc2)c2ccccc2N1c1c(Cl)cccc1Cl`, the growth in assay [1] is 91.2%; in [2], 70.8%; in assay [3] it was 87.6%; in assay [4], 75%; in assay [5], 81.5%; in [6], 79.9%. Further, the growth in [7] was 81.9%; in assay [8], 87.5%; in assay [9] it was 90.3%; in assay [10], 94.9%; in [11], 56.2%; in [12] it was 81.3%. The growth in assay [13] is 75.7%; in assay [14], 52%; in [15], 57.7%; in assay [16] it was 62%; in assay [17], 91.1%; in assay [18], 87.4%.

Consider `COc1cc(C2CC(c3ccc(Nc4ccnc5cc(Cl)ccc45)cc3)=NN2c2ccccc2)cc(OC)c1OC` (stereo unspecified), for which the growth was 79.1% in assay [1]; 19.1% in [2]; 45.6% in assay [3]; 77.5% in assay [4]; 76.3% in assay [5]; 70.6% in assay [6]. Also, the growth in [7] was 57.7%; in [8] it was 77%; in assay [9], 84.7%; in [10] it was 55.5%; in assay [11] it was 45.5%; in assay [19], 72.6%. Moreover, the growth in [12] is 79.7%; in assay [13] it was 60.5%; in assay [14], 60.8%; in [15], 49.5%; in [16], 49.9%; in assay [17], 58.7%. In addition, the growth in assay [18] is 79.1%.

`CCN(CC)CCCCCCCNc1cc(OC)cc2c(C)ccnc12`: the growth was 102% in [1]; 36.7% in [2]; 103% in [3]; 54.1% in assay [4]; 91.6% in assay [5]; 91.1% in [6]. The growth is 91.3% in [8]; 92.6% in assay [9]; 97.6% in assay [10]; 76.8% in [11]; 52.5% in [20]; 82.9% in [19]. Moreover, the growth in assay [12] was 96.3%; in [13], 86%; in assay [14] it was 51.4%; in assay [15], 85.3%; in [16], 91.3%; in [17], 56.6%. Besides, the growth in [18] is 105%.

`Cn1nc(C(F)(F)F)cc1-c1c[nH]c(OCc2ccc(Cl)cc2)c(-c2ccc(Cl)c(C(F)(F)F)c2)c1=O`: the growth in assay [1] is 15.7%; in assay [2], 8.64% (active); in assay [3], -24.2% (active); in [4], -29% (active); in [5], -21.9% (active); in assay [6], 8.48% (active). The growth in assay [8] was -11.4% (active); in [9] it was 4.21% (active); in assay [10], 1.49% (active); in assay [11], 6.6% (active); in assay [20] it was 5.99% (active); in assay [19], -6.2% (active). Further, the growth in assay [12] is 21.1%; in assay [13], 8.33% (active); in assay [14] it was 5% (active); in assay [15], -63.9% (active); in assay [16], -14.9% (active); in [17], 7.07% (active). For the same compound, in assay [18], the growth was 10.1%.

Consider `NC(N)=N/N=C/c1ccccc1`, for which the growth was 105% in assay [1]; 96.1% in assay [2]; 102% in [3]; 92.9% in [4]; 101% in [5]; 103% in assay [6]. Also, the growth was 88.3% in assay [7]; 98% in assay [8]; 93.9% in assay [9]; 103% in [10]; 93.1% in assay [11]; 88.6% in [19]. Also, the growth in [12] is 92.5%; in assay [13] it was 97.5%; in assay [14], 94.1%; in assay [15] it was 102%; in assay [16] it was 101%; in assay [17] it was 100%. In addition, the growth in assay [18] was 100%.

Consider `Clc1ccc(Nc2ncnc3c2sc2ncccc23)c(Cl)c1`, for which the growth in assay [1] is 20.1%; in assay [2], 43.4%; in assay [3], 58.2%; in [4] it was 61.1%; in assay [5], 34%; in [6], 18.4%. For the same compound, the growth in [7] is 17.9%; in [8] it was 6.17% (active); in [9], 39.3%; in assay [10], -25.6% (active); in assay [11] it was 47.7%; in assay [20], 39.4%. The growth in [12] was 27.4%; in [13], 27%; in [14], 49.5%; in [15], 28%; in assay [16], 12.7%; in assay [17], 4.08% (active). For the same compound, in [18], the growth is 65.9%.

`Cc1ccc(CSCc2ccc(C(=O)NC3CC3)o2)cc1`: the growth was 80.5% in assay [1]; 40% in assay [2]; 96.4% in [3]; 35.3% in [4]; 92.7% in assay [5]; 83.2% in [6]. The growth in assay [8] is 79.8%; in [9] it was 93.5%; in [10], 57.3%; in [11], 37.7%; in assay [20] it was 27.9%; in assay [19], 86%. In addition, the growth is 98.8% in assay [12]; 56.4% in [13]; 74.2% in assay [14]; 57.3% in assay [15]; 50.5% in assay [16]; 58.2% in assay [17]. Further, in [18], the growth is 100%.

In the case of `C#CC[C@@H]1C[C@]2(C)[C@H]3CC[C@@H]4[C@H]5C(C(=C)C)CC[C@]5(C(=O)NCCCN5CCN(CCCN)CC5)CC[C@@]4(C)[C@]3(C)CC[C@H]2C(C)(C)[C@H]1OC(C)=O` (stereo partly specified), the growth in assay [1] was -92% (active); in assay [2], -19.8% (active); in [3], 67.8%; in assay [4] it was -83.3% (active); in [5], -87.4% (active); in assay [6] it was 85.5%. The growth in assay [8] is -91.3% (active); in assay [9] it was 72.1%; in assay [10], -80.5% (active); in assay [11], -50.4% (active); in [20], -68.7% (active); in [19], -95.7% (active). Further, the growth in assay [12] is -8.5% (active); in [13], -68.2% (active); in [14], 8.53% (active); in assay [15], 83.3%; in assay [16] it was -85.6% (active); in [17], -85.3% (active). For the same compound, the growth in [18] was -59.5% (active).
